HepG2 tox: kills HepG2 cells in TGF-b inhibitor counter-screen | 0.76% of 410,000 active | HepG2 CAGA-GFP viability, ATP luminescence, 18 h | Potency, µM (highest dose often 46.1 µM), most hits filed as cytotoxic
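CellTiter-Glo luminescence gave cytotoxicity after 18 hours at 37 degrees C. The cells were HepG2 CAGA-GFP in 1% FBS DMEM, stimulated with 500 pg/mL TGF-beta after compound addition. %Activity was normalised to no-cell wells (complete cell-killing) and DMSO (no toxicity), and curves were fitted and classified.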
TGFb inhibitor: inhibitors of TGF-b signaling | HepG2 CAGA-GFP TGF-b/SMAD3 reporter, GFP fluorescence, 18 h; TGF-beta stimulated, 500 pg/mL final | Potency, µM (doses to about 46.1 µM), most hits filed as inhibitors | 1.2% of 410,000 active; further: nearly all actives have a fitted effect of over 65% in size
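First, reporter cells (HEPG2 CAGA-GFP) rested 2 h at 37 degrees C. Next, compounds were pinned in and TGF-beta added to 500 pg/mL final. After 18 h, GFP was imaged per cell and summed per well.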
TDP1 cell CPT: DT40-hTDP1 cell growth loss with CPT | AID 686979 | Potency, µM (highest dose often 46.2 µM), hits mostly inhibitors | chicken DT40 Tdp1-/-;hTDP1 cells + 20 nM CPT, ATP luminescence, 48 h | 12% of 420,000 active; further: nearly all actives have a fitted effect of over 55% in size
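Cell growth measured by CellTiter-Glo luminescence after a minimum 48 h, 37 C compound exposure with 20 nM CPT in Tdp1-knockout DT40 cells stably expressing hTDP1, seeded 400/well; qHTS titration format.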
TDP1 cell noCPT: qHTS for Inhibitors of human tyrosyl-DNA phosphodiesterase 1 (TDP1): qHTS in cells in absence of CPT. DT40 Tdp1-/- hTDP1 cells, no CPT, ATP luminescence, 48 h. Potency, µM (highest dose often 46.2 µM), actives largely listed as inhibitors. 15% of 420,000 active. AID 686978, 2013; further: nearly all actives have a fitted effect of over 55% in size
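Chicken DT40 Tdp1-/- cells stably complemented with human TDP1 were seeded at 400 cells/well with DMSO in place of 20 nM camptothecin. After compound pinning, cells grew at least 48 hr at 37 °C; viability read by CellTiter-Glo luminescence.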
S-ASM inh: blocks human secretory acid sphingomyelinase. P17405. placental ASM, HMU-PC fluorogenic substrate, 60 min. Potency, µM (series often up to 57.5 µM), usual class: inhibitors. 0.006% of 340,000 active
Target sequence (P17405 47-631 limits assumed): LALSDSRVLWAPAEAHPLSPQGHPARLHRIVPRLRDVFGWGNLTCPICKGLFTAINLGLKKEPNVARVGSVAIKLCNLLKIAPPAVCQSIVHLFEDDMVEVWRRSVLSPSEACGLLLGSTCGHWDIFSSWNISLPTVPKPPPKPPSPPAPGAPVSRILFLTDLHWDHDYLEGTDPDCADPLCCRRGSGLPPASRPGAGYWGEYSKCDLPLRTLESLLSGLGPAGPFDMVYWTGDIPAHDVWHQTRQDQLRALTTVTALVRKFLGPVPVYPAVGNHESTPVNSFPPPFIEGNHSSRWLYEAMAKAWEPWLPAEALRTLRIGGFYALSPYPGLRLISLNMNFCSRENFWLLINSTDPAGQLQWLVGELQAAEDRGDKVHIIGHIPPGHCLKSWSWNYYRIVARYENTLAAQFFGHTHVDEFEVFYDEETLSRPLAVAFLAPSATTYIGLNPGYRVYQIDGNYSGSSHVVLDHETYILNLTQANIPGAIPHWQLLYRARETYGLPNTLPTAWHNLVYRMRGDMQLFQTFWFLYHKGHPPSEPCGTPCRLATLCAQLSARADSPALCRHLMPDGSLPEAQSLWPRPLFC
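Fluorescence read-out (Ex 386 nm, Em 447 nm) after stopping the reaction at pH 10. Enzyme: ASM from human placenta; substrate HMU-PC0, 9 uM final; 60 min, 37 °C. Compound preincubation 10 min, ambient temperature.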
IL-1B inflam inh: inflammasome signaling inhibition, IL-1 beta readout; activity change, % at 57.5 µM; THP-1 LPS/ATP IL-1B secretion, AlphaLISA, 16 h; stronger effect = lower value; 4.7% of 360,000 active; in the data active means activity change below about -50%; inconclusive means mostly about -30% to -49%
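THP-1 cells pretreated 1 hr with compounds (up to 57.5 uM final), then stimulated with LPS (250 ng/mL final) plus ATP (1.25 mM final); secreted IL-1B measured by AlphaLISA after 16 hr, decreased signal indicating inhibition.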
Numbers stand for hits; – = inactive; ? = inconclusive; · = no result shown. An excerpt weighted towards active compounds, which were near 19% of everything screened. Unless noted, the call rests on the fitted dose curve; in most records, active means well fitted curve in the direction sought with a large enough effect; inconclusive means small, poorly fitted or top-dose-only effect, or another doubt; inactive means no such curve, though single readings can be large; an effect the other way counts as inactive or inconclusive.

SMILES	HepG2 tox	TGFb inhibitor	TDP1 cell CPT	TDP1 cell noCPT	S-ASM inh	IL-1B inflam inh
O=C1CCN(S(=O)(=O)c2ccccc2)CCN1CCOCc1cccc(F)c1	–	–	–	–	–	–
Cc1ccc(NC(=O)C2CCN(C(=O)c3cccs3)CC2)cc1	–	–	–	–	–	–
COc1ccc(N(Cc2cccs2)C(=O)COc2ccc([N+](=O)[O-])cc2)cc1	–	–	?	25.9µM	·	·
O=C1C(Cl)=C(Nc2ccc(O)cc2)C(=O)c2ccccc21	5.6µM	?	21µM	?	–	-105
CCC(C)[C@H](NC(=O)[C@@H]1Cc2ccccc2CN1C(=O)OC(C)(C)C)C(=O)NCC1CCC(C(=O)O)CC1 (stereo not given in full)	–	–	–	–	–	–
CCN(CC)c1ccc(S(=O)(=O)N2CCOCC2)cc1NC(=O)CN1CCc2ccccc2C1	–	?	4.61µM	7.31µM	–	-110.5
Cc1sc(NC(=O)C2CCCCC2C(=O)O)c(C(N)=O)c1-c1ccccc1 (stereo not given)	–	–	–	–	–	–
COc1ccc(NC(=O)/C(C#N)=C/c2cc(C)n(-c3ccc(N4CCOCC4)c([N+](=O)[O-])c3)c2C)cc1	–	–	3.66µM	2.31µM	–	–
Cc1[nH]c2ccccc2c1CN1CCC(CO)(Cc2ccccc2)CC1	–	–	13µM	?	–	–
O=C1N(Cc2ccccc2)c2ccccc2C1(O)c1c[nH]c2ccccc12 (stereo not given)	–	–	–	–	·	·
O=[N+]([O-])c1ccc(NN=C2CCCCC2)c([N+](=O)[O-])c1	–	–	?	?	–	–
CCc1cc(Cn2nc(-c3ccccc3)cc2C(=O)NCCOC)on1	–	–	–	–	–	–
Cc1cc(C)cc(Nc2cc(C(=O)NC3CCCCC3)c3ccccc3n2)c1	–	–	?	?	·	·
COc1cccc(/C=N/NC(=O)CNC(=O)C2COc3ccccc3O2)c1O (stereo not given)	–	–	5.8µM	3.7µM	–	–
CCOc1ccc(N(CC(=O)NCC2CCCO2)C(=O)CCC(=O)Nc2nccs2)cc1 (stereo not given)	–	–	–	–	–	–
CCN1CCN(C(=O)/C=C/c2ccc(C)o2)CC1	–	–	–	–	–	–
CN(C)C(=S)N=c1ssc(=S)n1Cc1ccccc1	–	2.24µM	2.59µM	3.66µM	–	–
COc1cc(-c2cc(C(=O)N3CCN(c4ccccn4)CC3)c3ccccc3n2)cc(OC)c1OC	–	–	?	23.1µM	–	?
COc1ccc(OC)c(NC(=S)NCCC(c2ccccc2)c2ccccc2)c1	–	–	?	15µM	–	–
COc1ccc(C(=O)Nn2c(C)nc3ccccc3c2=O)c(OC)c1	–	–	–	–	–	–
c1ccc(Nc2c3c(nc4ncnn24)CCC3)cc1	–	–	–	–	–	–
COc1ccc(-n2c(=O)[nH]c3cc(C(=O)NCCc4ccc(Cl)cc4)ccc3c2=O)cc1OC	–	–	23µM	15µM	–	–
O=c1[nH]c(C2CCN(S(=O)(=O)c3ccc(C(F)(F)F)cc3)CC2)nc2c1nnn2Cc1ccc(F)cc1	–	?	?	?	–	-57
CCCn1cc(S(=O)(=O)c2ccc(CC)cc2)c(=O)c2cc(F)c(N3CCN(C)CC3)cc21	–	–	16µM	26µM	·	·
CC(=O)Nc1ccc(NC(=O)C2CCN(C(=O)c3cccs3)CC2)cc1	–	–	23µM	–	–	?
SMILES	HepG2 tox	TGFb inhibitor	TDP1 cell CPT	TDP1 cell noCPT	S-ASM inh	IL-1B inflam inh
CC(=O)Nc1ccc(S(=O)(=O)N2CCN(c3ccc(C(C)=O)cc3)CC2)cc1	–	–	·	·	·	·
Cc1cccc(NC(=O)C2CC2c2ccccc2)c1C (stereo not given)	–	–	–	?	–	–
O=C(NC1CCCC1)c1cn(C2CCCN(Cc3ccc4c(c3)OCCO4)C2)nn1 (stereo not given)	·	·	?	–	·	·
O=C(NCCc1ccccc1)c1ccc(-c2ccccc2C(F)(F)F)o1	–	?	9.2µM	?	–	-59
CC[C@]12c3[nH]c4ccccc4c3CCN1C(=O)C(CC(=O)NC/C=C(\C)CCC=C(C)C)C[C@@H]2C(=O)N1CCN(C(=O)C2CC2)CC1 (stereo not given in full)	–	?	21µM	15µM	–	?
CCN(CC)S(=O)(=O)c1ccc(N2CCOCC2)c(NC(=O)c2cccc3ccccc23)c1	–	–	25.9µM	16.4µM	–	?
Cc1ccc(C)c(N2CCN(S(=O)(=O)c3ccc4c(c3)CCCN4C(=O)C3CCC3)CC2)c1	–	–	16µM	18µM	·	·
Clc1ccc(/C=C/c2ncc3ccccn23)cc1	–	–	–	–	–	?
CCN(CC)CCC(=O)N1C/C(=C/c2ccccc2)C(=O)/C(=C\c2ccccc2)C1	–	2.82µM	1.84µM	3.66µM	–	-99.2
CN(Cc1cnn(C)c1)C(=O)c1cc(COc2c(F)cccc2F)on1	–	–	–	–	–	–
COc1ccc(Nc2cc(C(=O)NCCCN3CCOCC3)c3ccccc3n2)cc1	–	–	?	–	–	–
CC(C)CCN1C(=O)CSCC1(C)C(=O)NC(C)C (stereo not given)	·	·	–	–	·	–
CC(=O)c1ccc(N2CCN(C(=O)C(=O)c3cn(CC(=O)N4CCOCC4)c4ccccc34)CC2)cc1	–	–	–	?	·	–
COc1ccc(NC(=O)Nc2c[nH]c(=O)[nH]c2=O)c(OC)c1	–	–	–	–	·	·
